Results taken from the supplement of paper PMC11624193, “Coupling cellular drug-target engagement to downstream pharmacology with CeTEAM” (Nature Communications, 2024).
Structures can show the parent of a compound that is named as a salt. A number with no mark means an inactive call.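 The calls were made as follows: active = log2 fold change beyond 2 SD from the library mean after excluding viability outliers; inactive = within 2 SD.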

What follows are compounds tested against PARP1 L713F-nLuc biosensor (HCT116) (UniProt P09874) (assay: PARP1 L713F-nLuc/akaLuc ratio relative to DMSO control (biosensor stabilization) (fold change); higher = more PARP1 biosensor stabilization (target engagement / stabilizer), active = hit call of the paper). Conditions: stock concentration (mM; final µM = stock mM x 1): 10; 24 h.
Sequence of PARP1 L713F-nLuc biosensor (HCT116) (P09874 whole entry L713F, looked up): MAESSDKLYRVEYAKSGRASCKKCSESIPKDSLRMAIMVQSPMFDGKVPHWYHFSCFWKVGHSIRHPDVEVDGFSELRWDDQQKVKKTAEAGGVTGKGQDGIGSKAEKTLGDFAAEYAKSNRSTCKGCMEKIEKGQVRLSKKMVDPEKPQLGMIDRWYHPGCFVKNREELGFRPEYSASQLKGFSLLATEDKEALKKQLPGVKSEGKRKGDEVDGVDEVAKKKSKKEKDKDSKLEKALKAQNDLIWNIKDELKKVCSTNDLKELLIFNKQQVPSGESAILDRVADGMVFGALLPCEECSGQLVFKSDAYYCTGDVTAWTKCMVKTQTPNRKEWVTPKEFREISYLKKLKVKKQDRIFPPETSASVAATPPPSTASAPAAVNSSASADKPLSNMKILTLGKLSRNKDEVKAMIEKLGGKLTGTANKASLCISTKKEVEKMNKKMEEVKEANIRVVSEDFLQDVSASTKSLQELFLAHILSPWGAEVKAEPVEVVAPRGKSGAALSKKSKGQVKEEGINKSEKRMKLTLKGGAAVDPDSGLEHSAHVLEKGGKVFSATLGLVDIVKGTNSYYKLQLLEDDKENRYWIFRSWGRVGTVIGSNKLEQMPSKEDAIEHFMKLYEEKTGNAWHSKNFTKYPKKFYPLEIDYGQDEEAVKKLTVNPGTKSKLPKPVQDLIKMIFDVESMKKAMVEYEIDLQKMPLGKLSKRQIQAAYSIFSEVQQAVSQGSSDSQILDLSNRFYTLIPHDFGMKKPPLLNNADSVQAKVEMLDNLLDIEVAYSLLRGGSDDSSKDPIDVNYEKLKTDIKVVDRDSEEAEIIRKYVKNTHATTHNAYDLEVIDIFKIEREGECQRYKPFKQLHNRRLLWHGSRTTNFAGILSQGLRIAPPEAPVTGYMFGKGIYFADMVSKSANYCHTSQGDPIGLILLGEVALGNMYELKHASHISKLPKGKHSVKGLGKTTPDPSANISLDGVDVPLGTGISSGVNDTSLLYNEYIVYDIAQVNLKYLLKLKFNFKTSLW

Question: How did the “PARP1 L713F-nLuc/akaLuc ratio” value turn out when `NC[C@@](O)(c1ccc(Cl)cc1)c1ccc(-c2cn[nH]c2)cc1` was run?
Answer: The value was 0.809.

Question: For `NC(=O)/C(=C/n1cnc(-c2cc(C(F)(F)F)cc(C(F)(F)F)c2)n1)c1cncnc1` [Eltanexor (KPT-8602)], which “PARP1 L713F-nLuc/akaLuc ratio” value is on record?
Answer: Its value is 0.767.

Question: `COc1cc2ncnc(Nc3cc(Br)c(O)c(Br)c3)c2cc1OC` was tested. Which “PARP1 L713F-nLuc/akaLuc ratio” value did it give?
Answer: Its value is 1.37.

Question: Which “PARP1 L713F-nLuc/akaLuc ratio” value does the source give for `Cn1ncc(Cl)c1-c1cc(C(=O)N[C@H](CN)Cc2cccc(F)c2)sc1Cl` [Afuresertib] here?
Answer: The value was 1.63.

Question: Which “PARP1 L713F-nLuc/akaLuc ratio” value does the source give for `N#Cc1cc2cc(CN3CCC(Nc4ncnc5sc(CC(F)(F)F)cc45)CC3)c(O)cc2n1Cc1cn[nH]c1` here?
Answer: Its value is 0.315 (active).

Question: How did the “PARP1 L713F-nLuc/akaLuc ratio” value turn out when `NC(=O)c1cccc2cn(-c3ccc([C@@H]4CCCNC4)cc3)nc12` [Niraparib (hydrochloride)] was run?
Answer: Its value is 4.39 (active).

Question: `Cn1cnc2c(F)c(Nc3ccc(Br)cc3F)c(C(=O)NOCCO)cc21` was tested. Which “PARP1 L713F-nLuc/akaLuc ratio” value did it give?
Answer: The value was 0.546.

Question: For `CCCc1cc(C)[nH]c(=O)c1CNC(=O)c1cc(-c2ccc(N3CCN(C)CC3)nc2)nc2c1cnn2C(C)C`, which “PARP1 L713F-nLuc/akaLuc ratio” value is on record?
Answer: Its value is 1.04.

Question: `CS(=O)(=O)c1ccc(C(=O)Nc2ccc(Cl)c(-c3ccccn3)c2)c(Cl)c1` [Vismodegib (GDC-0449)] was tested. Which “PARP1 L713F-nLuc/akaLuc ratio” value did it give?
Answer: Its value is 1.11.

Question: How did the “PARP1 L713F-nLuc/akaLuc ratio” value turn out when `COc1ccc2cc3[n+](cc2c1OC)CCc1cc(O)c(O)cc1-3` [Demethyleneberberine] was run?
Answer: Its value is 1.47.

Question: With `COC(=O)Nc1nc2cc(Sc3ccccc3)ccc2[nH]1` [Fenbendazole] as the compound, how does the “PARP1 L713F-nLuc/akaLuc ratio” value read?
Answer: Its value is 2.66.

Question: `CS(=O)(=O)c1ccc(-c2cnc(NCc3ccco3)n3cnnc23)cc1` was tested. Which “PARP1 L713F-nLuc/akaLuc ratio” value did it give?
Answer: The value was 0.722.

Question: `Cc1ncccc1-c1cnc(NCc2c(F)ccc3c2CCO3)n2cnnc12` was tested. Which “PARP1 L713F-nLuc/akaLuc ratio” value did it give?
Answer: Its value is 1.39.

Question: Which “PARP1 L713F-nLuc/akaLuc ratio” value does the source give for `O=c1c(O)c(-c2ccc(O)c(O)c2)oc2cc(O)c(O)c(O)c12` [Quercetagetin] here?
Answer: The value was 0.792.

Question: With `CC1=C(CC[C@@H](C)CO[C@@H]2O[C@H](CO)[C@@H](O)[C@H](O)[C@H]2O)O[C@H]2C[C@H]3[C@@H]4CC=C5C[C@@H](O[C@@H]6O[C@H](CO)[C@@H](O[C@@H]7O[C@@H](C)[C@H](O)[C@@H](O)[C@H]7O)[C@H](O)[C@H]6O[C@@H]6O[C@@H](C)[C@H](O)[C@@H](O)[C@H]6O)CC[C@]5(C)[C@H]4CC[C@]3(C)[C@@H]12` [Pseudoprotodioscin] as the compound, how does the “PARP1 L713F-nLuc/akaLuc ratio” value read?
Answer: The value was 0.989.

Question: Which “PARP1 L713F-nLuc/akaLuc ratio” value does the source give for `CC#CC(=O)N1CC[C@@H](n2c(=O)n(-c3ccc(Oc4ccccc4)cc3)c3c(N)ncnc32)C1` [ONO-4059 (GS-4059) hydrochloride] here?
Answer: Its value is 1.06.

Question: `COCCNCc1ccc(-c2cc3nccc(Oc4ccc(NC(=O)C5(C(=O)Nc6ccc(F)cc6)CC5)cc4F)c3s2)nc1` [Sitravatinib (MGCD516)] was tested. Which “PARP1 L713F-nLuc/akaLuc ratio” value did it give?
Answer: The value was 1.48.

Question: With `CCCC(CCC)C(=O)O` [Valproic acid (sodium salt)] as the compound, how does the “PARP1 L713F-nLuc/akaLuc ratio” value read?
Answer: The value was 0.704.

Question: For `Nc1nc(=O)n(-c2cccc(-c3ccccc3)c2)cc1Cl` [Bobcat339 (hydrochloride)], which “PARP1 L713F-nLuc/akaLuc ratio” value is on record?
Answer: Its value is 0.757.

Question: Which “PARP1 L713F-nLuc/akaLuc ratio” value does the source give for `O=C(O)CC1CC(c2ccccc2)=NO1` (stereo not given) here?
Answer: Its value is 1.72.

Question: `Cc1cc(C)nc(SCC(=O)Nc2ncc(Cc3cccc(OCc4cn(Cc5ccccc5)nn4)c3)s2)n1` was tested. Which “PARP1 L713F-nLuc/akaLuc ratio” value did it give?
Answer: The value was 0.615.

Question: Which “PARP1 L713F-nLuc/akaLuc ratio” value does the source give for `CC(=O)N[C@@H](CCCCN)C(=O)Nc1ccc2c(C)cc(=O)oc2c1` here?
Answer: The value was 0.736.

Question: How did the “PARP1 L713F-nLuc/akaLuc ratio” value turn out when `COCCCc1sc(-c2ccccc2)nc1C(=O)Nc1ccccc1-c1nc2cc(CN3CCCC3)cnc2s1` [Sirtuin modulator 1] was run?
Answer: The value was 0.737.

Question: For `CNCc1ccc(-c2[nH]c3cc(F)cc4c3c2CCNC4=O)cc1` [Rucaparib (phosphate)], which “PARP1 L713F-nLuc/akaLuc ratio” value is on record?
Answer: The value was 5.55 (active).

Question: How did the “PARP1 L713F-nLuc/akaLuc ratio” value turn out when `C[C@H](Nc1ncnc2[nH]cnc12)c1cc2ccc(F)cc2nc1-c1ccccn1` was run?
Answer: The value was 0.767.

Question: For `CC(C)Oc1ccc(-c2nn([C@@H](C)c3oc4ccc(F)cc4c(=O)c3-c3cccc(F)c3)c3ncnc(N)c23)cc1F` [umbralisib (TGR-1202)], which “PARP1 L713F-nLuc/akaLuc ratio” value is on record?
Answer: The value was 1.01.

Question: With `Cc1cccc(-c2nn3c(c2-c2ccnc4ccc(C(N)=O)cc24)CCC3)n1` as the compound, how does the “PARP1 L713F-nLuc/akaLuc ratio” value read?
Answer: Its value is 0.664.

Question: Which “PARP1 L713F-nLuc/akaLuc ratio” value does the source give for `CNc1nc(NC2CCN(Cc3ccc4c(cc(C#N)n4CC45CC(NC=O)(C4)C5)c3C)CC2)c2cc(CC(F)(F)F)sc2n1` here?
Answer: The value was 1.38.

Question: How did the “PARP1 L713F-nLuc/akaLuc ratio” value turn out when `CNCCN(C)Cc1c[nH]nc1-c1ccc(O[C@H]2C[C@H](OCCC3CCOCC3)C2)cc1` was run?
Answer: The value was 0.64.

Question: For `N#CCC1(n2cc(-c3ncnc4[nH]ccc34)cn2)CN(C2CCN(C(=O)c3ccnc(C(F)(F)F)c3F)CC2)C1` [Itacitinib], which “PARP1 L713F-nLuc/akaLuc ratio” value is on record?
Answer: Its value is 0.6.
